Drawing on PubChem BioAssay (NCI), this text covers growth inhibition for eight compounds.

About 79,000 compounds went through this panel and 15% of them were active in at least one assay; those are over-represented in the sample as a whole. A number with no mark means an inactive call. Active and inactive are the calls of the source. Cut-off read from the data, not from the text of the source: active = growth inhibition above about 70%; inactive = the rest.

This experiment can be described thus: NCI Yeast Anticancer Drug Screen. Data for the wt2 strain (AID 169).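 Note: 0% = growth of vehicle-treated yeast cultures.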 Particulars: S. cerevisiae wt2 strain growth inhibition, stronger effect = higher value. As to the method: Growth inhibition of yeast strains with defined genetic alterations is measured as a screen for potential anti-cancer activity. Selected strains with alterations in DNA damage repair or cell cycle control were exposed to compounds and growth inhibition was measured relative to vehicle treated controls. The strain used in this assay is wt2

On to `C=Cc1cnc([N+](=O)[O-])n1C`, for which the growth inhibition was -31% (at 1.2 µM); -43% (at 3.7 µM); -34% (at 11.0 µM); 63% (at 33.0 µM); 96% (active) (at 100.0 µM).

With `CCOC(=O)Nc1ccc2c(c1)Cc1ccccc1-2`, the growth inhibition reads like this: (at 1.2 µM) 5%; (at 3.7 µM) 9%; (at 11.0 µM) 14%; (at 33.0 µM) 19%; (at 100.0 µM) 14%.

Turning to `CCN1/C(=C/c2ccc3ccccc3[n+]2CC)C=Cc2ccccc21`, the growth inhibition was -32% (at 1.2 µM); -20% (at 3.7 µM); 57% (at 11.0 µM); 98% (active) (at 33.0 µM); 98% (active) (at 100.0 µM).

As for `Cc1c2cc[n+](CCN3CCCCC3)cc2c(C)c2c1[nH]c1ccc(O)cc12`, the growth inhibition runs as follows: (at 1.2 µM) 5%; (at 3.7 µM) 4%; (at 11.0 µM) 5%; (at 33.0 µM) 12%; (at 100.0 µM) 96% (active).

Consider `COc1cc(N)ccc1Nc1c2ccccc2nc2ccccc12`, for which the growth inhibition runs as follows: (at 1.2 µM) 6%; (at 3.7 µM) 9%; (at 11.0 µM) 9%; (at 33.0 µM) 31%; (at 100.0 µM) 86% (active).

Consider `CC(=O)C1(O)Cc2c(O)c3c(c(O)c2C(OC2CC(N)C(O)C(C)O2)C1)C(=O)c1ccccc1C3=O` (stereo not given), for which the growth inhibition is 2% (at 1.2 µM); 27% (at 3.7 µM); 93% (active) (at 11.0 µM); 98% (active) (at 33.0 µM); 99% (active) (at 100.0 µM).

With `COC(=O)c1oc([N+](=O)[O-])c(Cl)c1Cl`, the growth inhibition is, setting by setting: (at 1.2 µM) 64%; (at 3.7 µM) 51%; (at 11.0 µM) 74% (active); (at 33.0 µM) 99% (active); (at 100.0 µM) 99% (active).

Turning to `CCCCC(CC)C(=O)Oc1ccc(C(=O)c2ccccc2)c(O)c1` (stereo not given), the growth inhibition is -18% (at 1.2 µM); -7% (at 3.7 µM); -4% (at 11.0 µM); 37% (at 33.0 µM); 97% (active) (at 100.0 µM).
